The test system of assay [1] is Vero E6 infected with SARS-CoV-2. In words: morphology score (similarity to uninfected cells); higher = more like uninfected cells. The note with it: 24 h.
Assay [2] has the same test system. Kind of assay: SARS-CoV-2 infection rate relative to infected DMSO; higher = more infection, active = 60 or less. As to conditions: 24 h.

Results on seven molecules are retold here after the supplement of paper PMC13380429.

The molecule `O=C1NCCc2[nH]c(-c3ccncc3)cc21` (0.833333 µM) came in with a morphology score in assay [1] of 0.0617. The SARS-CoV-2 infection rate in assay [2] is 106% (inactive).
Consider `CC1(C)OC[C@@H](COC(=O)CCc2ccc(OC[C@@H](O)CNCCNC(=O)N3CCOCC3)cc2)O1` [landiolol] (10 µM), for which, in assay [1], the morphology score was -0.108. The SARS-CoV-2 infection rate in assay [2] is 113% (inactive).
Regarding `Clc1ccc2c(c1)CCc1cccnc1C2=C1CCNCC1` [desloratadine] (10 µM), the morphology score in assay [1] was determined as 0.351. Further, in assay [2], the SARS-CoV-2 infection rate is 76% (inactive).
The corresponding values for `COc1ccc(CNC(=O)c2cc(-c3cncc(C)c3)ncc2-c2nccs2)nc1OC` (10 µM) are -0.0112 and 100% (inactive).
In the same order, the values of `CCN(c1ccccc1)c1cc(=NC)n(C)c(C)n1` (10 µM) are 0.203 and 94% (inactive).
In the same order, the values of `O=C(C[C@H]1CC(c2ccc(F)cc2F)=NO1)N1CCOCC1` (racemic) (10 µM) are 0.00815 and 103% (inactive).
In turn, `CC(=O)C1=C(O)[C@@H]2[C@H]3c4c[nH]c5cccc(c45)C[C@H]3C(C)(C)N2C1=O` [cyclopiazonic-acid] (0.833333 µM) displayed a morphology score in assay [1] of 0.361. The SARS-CoV-2 infection rate in assay [2] is 76.5% (inactive).
